Data on 20 compounds can be found in PubChem BioAssay (NCATS).

Records with an inconclusive call do not appear. A call without a number means that no potency is given here. The source made the active and inactive calls. The call rests on the fitted dose curve; in most records, active means well fitted inhibition curve with a large enough effect; inconclusive means small, poorly fitted or top-dose-only effect; inactive means flat fitted curve, though single readings scatter.
Potency means the concentration at half of the fitted maximal effect.

The test system of this experiment is TAB165. Briefly: qHTS profiling for inhibitors of Plasmodium falciparum proliferation (AID 504749). Further: nearly all actives have a fitted effect of over 60% in size. As to conditions: P. falciparum in erythrocytes, SYBR Green DNA, 72 h; series mostly up to 28.7 µM. The method in brief: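 In a 72 h erythrocytic culture (37 C, humidified, 5% CO2) at 2.5% hematocrit and 0.3% starting parasitemia, compounds were tested; SYBR Green I in detergent lysis buffer stained parasite DNA overnight.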
Turning to `O=P(O)(O)OC[C@H]1O[C@](O)(COP(=O)(O)O)[C@@H](O)[C@@H]1O`, the Potency result is “inactive”.
In the case of `NC(=O)Oc1ccc(Cc2ccccc2)cc1` it was “inactive”.
Consider `O=C(O)CCC(=O)c1ccc(-c2ccccc2)cc1`, for which the Potency result is “inactive”.
Turning to `COc1cc(NCCCC(C)N)c2ncccc2c1` (stereo not given), the Potency is 2.24 µM (active).
In the case of `CCCOc1cc(N)ccc1C(=O)OCCN(CC)CC`, the Potency entry is “inactive”.
Consider `CCCCCCCCCCCCOCCCN`, for which the Potency entry is “inactive”.
As to `O=S(=O)(O)CC(S)CS` (stereo not given), the Potency result is “inactive”.
Regarding `O=C1[O][Bi][O]c2ccccc21`, the Potency entry was “inactive”.
For `Cc1ccc(S(=O)(=O)O)cc1C`, the Potency entry was “inactive”.
For `CN1C(=O)C[C@@H](C(=O)N[C@@H](Cc2cnc[nH]2)C(=O)N2CCC[C@H]2C(N)=O)NC1=O`, the Potency result was “inactive”.
In the case of `Cc1cc(-c2ccc(N=Nc3ccc4c(S(=O)(=O)O)cc(S(=O)(=O)O)c(N)c4c3O)c(C)c2)ccc1N=Nc1ccc2c(S(=O)(=O)O)cc(S(=O)(=O)O)c(N)c2c1O` it was “inactive”.
For the compound `NC(=S)NS(=O)(=O)c1ccc(N)cc1`, the Potency entry is “inactive”.
Consider `COC(=O)CC[C@H](N)C(=O)O`, for which the Potency entry is “inactive”.
With `Cc1nc(NS(=O)(=O)c2ccc(N)cc2)nc(C)c1Br`, the Potency result was “inactive”.
Regarding `NCC(O)CC(=O)O` (stereo not given), the Potency entry was “inactive”.
In the case of `CCCCCCCCCCCC(=O)N(CCO)CCO` it was “inactive”.
Turning to `CC(C)(COP(=O)(O)OP(=O)(O)OC[C@H]1O[C@@H](n2cnc3c(N)ncnc32)[C@H](O)[C@@H]1OP(=O)(O)O)C(O)C(=O)NCCC(=O)NCCS` (stereo not given in full), the Potency result is “inactive”.
On to `COc1ccc(/C=C/C(=O)OCCC(C)C)cc1`, for which the Potency result was “inactive”.
As for `O=C1c2ccccc2CN2C(=O)c3ccccc3CN12`, the Potency entry is “inactive”.
With `CC1=CC(=O)NS(=O)(=O)O1`, the Potency result was “inactive”.
